Screening data from PubChem.
Most compounds without a hit are left out; they make up all but 10% or so of the library.
PLK1 PBD inh: qHTS for Inhibitors of PLK1-PDB (polo-like kinase 1 - polo-box domain): Primary Screen. Serine/threonine-protein kinase PLK1 (Homo sapiens), P53350. Plk1 PBD binding of FITC phosphopeptide, fluorescence polarization. Potency, µM, for the others: max response, negative = inhibition, actives largely listed as inhibitors. 360,000 compounds, 2.8% hits; further: potency means the concentration at half of the fitted maximal effect; series mostly up to about 57 µM; nearly all actives have a fitted effect of over 65% in size
VDR inhibitor: Inhibitors of the vitamin D receptor (VDR): qHTS; Vitamin D3 receptor (Homo sapiens), P11473; VDR-SRC2-3 peptide fluorescence polarization, 2 h; Potency, µM, inactives show max response, negative = inhibition, actives largely listed as inhibitors; 400,000 compounds, 0.93% hits; AID 504847, 2011; further: potency means the concentration at half of the fitted maximal effect
Target sequence (P11473 whole entry, looked up): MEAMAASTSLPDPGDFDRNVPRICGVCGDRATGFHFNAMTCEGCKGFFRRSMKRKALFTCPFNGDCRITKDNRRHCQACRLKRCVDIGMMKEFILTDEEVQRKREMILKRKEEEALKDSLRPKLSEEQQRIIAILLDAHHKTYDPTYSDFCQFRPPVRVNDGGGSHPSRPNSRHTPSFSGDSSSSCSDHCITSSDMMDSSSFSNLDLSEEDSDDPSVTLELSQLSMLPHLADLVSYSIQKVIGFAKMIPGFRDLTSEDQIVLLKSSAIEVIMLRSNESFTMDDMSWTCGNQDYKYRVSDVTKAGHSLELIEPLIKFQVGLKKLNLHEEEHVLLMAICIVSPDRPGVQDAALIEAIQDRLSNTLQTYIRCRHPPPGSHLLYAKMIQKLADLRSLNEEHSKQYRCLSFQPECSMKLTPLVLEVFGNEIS
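FP read-out; VDR + SRC2-3 coactivator peptide; 23 nl compound by pintool; 2 h RT incubation; reagents held at 4 deg C, protected from light.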
G9a inh: qHTS Assay for Inhibitors of Histone Lysine Methyltransferase G9a; Histone-lysine N-methyltransferase EHMT2 (Homo sapiens), Q96KQ7; G9a H3K9 monomethylation, AlphaScreen, 2 h; Potency, µM (doses to about 102 µM), without a hit: at the top dose activity, negative = inhibition, most hits filed as inhibitors; 350,000 compounds, 8.8% hits; AID 504332, 2011; further: potency means the concentration at half of the fitted maximal effect; nearly all actives have a fitted effect of over 75% in size
Target sequence (Q96KQ7 913-1193 limits assumed): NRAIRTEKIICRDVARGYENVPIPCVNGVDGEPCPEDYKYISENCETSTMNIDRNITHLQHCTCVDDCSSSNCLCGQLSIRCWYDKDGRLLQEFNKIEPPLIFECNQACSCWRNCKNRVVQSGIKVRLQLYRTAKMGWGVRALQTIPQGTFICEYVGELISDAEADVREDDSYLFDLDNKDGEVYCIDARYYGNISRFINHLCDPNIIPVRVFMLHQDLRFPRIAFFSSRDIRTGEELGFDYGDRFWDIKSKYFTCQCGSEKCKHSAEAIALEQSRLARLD
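G9a (20 nM) preincubated 15 min RT with compounds, then 500 nM biotinylated H3K9 peptide and 20 uM SAM added; 2 h RT reaction. Monomethyl-H3K9 product detected by AlphaScreen with anti-H3K9me1 antibody, streptavidin donor and anti-rabbit IgG acceptor beads.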
Sfp inh: qHTS Assay for Inhibitors of Bacillus subtilis Sfp phosphopantetheinyl transferase (PPTase). 4'-phosphopantetheinyl transferase ffp (Bacillus subtilis), Q9F4F7. Biochemical Sfp PPTase activity, qHTS. Potency, µM, without a hit: largest response in the series, negative = inhibition, usual class: inhibitors. 310,000 compounds, 3.5% hits. AID 1490, 2009;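 further: the enzyme is Sfp with the accession as filed and its product quenches rhodamine fluorescence; potency means the concentration at half of the fitted maximal effect; 0% = enzyme reaction without inhibitor and -100% = no enzyme wells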
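With Hepes-Na pH 7.6 buffer containing 10 mM MgCl2, Sfp (15 nM) modified BHQ-2-YbbR (12.5 uM) using rhodamine-CoA (5 uM). Two reads 30 minutes apart at 525/598 nm yielded each well's rate.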
CCT modulator: High-Throughput Screening for Modulators of Cytosolic Chaperonin Activity | purified chaperonin ATPase assay, HTRF ADP detection, 30 min | activity change, % (test concentration not listed), hits read low | 360,000 compounds, 0.3% hits | AID 651819, 2012; in the data active means activity change below about -30%
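TRiC (40 or 20 nM final, by batch activity) in 30 mM Tris pH 7.4, 100 mM KCl, 5 mM MgCl2, 1 mM DTT was treated with compound at 76 uM single dose, then 10 uM ATP, 30 min at 37 °C. ADP was read by HTRF Transcreener.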
MmCpn inh: Inhibitors of TCP-1 ring complex (TRiC) of Methanococcus maripaludis (MmCpn): qHTS; Chaperonin Mm-Cpn (Methanococcus maripaludis); purified Mm-Cpn ATPase, ADP Transcreener TR-FRET; Potency, µM (highest dose often 76.9 µM), for the others: at the top dose activity, negative = inhibition, most hits filed as inhibitors; 330,000 compounds, 0.031% hits; further: potency means the concentration at half of the fitted maximal effect; nearly all actives have a fitted effect of over 80% in size
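Purified archaeal Mm-CPN (25nM final) preincubated 10 min at 37degC with compound, then 10uM ATP for 30 min at 37degC; ADP measured by HTRF Transcreener TR-FRET; buffer 30 mM TRIS pH 7.4, 100mM KCl, 5mM MgCl2, 1mM DTT.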
The depositor's hits bear a star; ? = inconclusive; . = no result given; [ ] = dose if it differs, or a comment. Unless noted, the call rests on the fitted dose curve; in most records, active means well fitted curve in the direction sought with a large enough effect; inconclusive means small, poorly fitted or top-dose-only effect, or another doubt; inactive means no such curve, though single readings can be large; an effect the other way counts as inactive or inconclusive. Unless noted, on the % scale 0 is the no-effect control and ±100 the full control effect.

SMILES | PLK1 PBD inh | VDR inhibitor | G9a inh | Sfp inh | CCT modulator | MmCpn inh
Cc1ccccc1-n1c(N)c(C(=O)Nc2ccc(F)cc2)sc1=S | ? | -7% | 11µM* | ? | 0 | -5%
Cc1ccc2nc(-c3ccc(NC(=S)NC4CC(C)(C)NC(C)(C)C4)cc3)sc2c1 | -8% | 5% | 50µM* | 45µM* | 2 | -4%
Cc1cc(C)c(NC(=O)Cn2c(=O)n(CCCCC(=O)NCc3ccccc3Cl)c(=O)c3ccccc32)c(C)c1 | . | 5% | -7%[59 µM] | . | . | .
COc1ccc(C(=O)C(c2ccccc2)N2CCOCC2)cc1 (stereo not drawn) | 1% | 6% | 50µM* | -19% | -1 | 0%
CCCNC(=O)c1nc(C)n(-c2cc(Cl)cc(Cl)c2)n1 | -22% | 10% | -1% | 16% | 0 | 0%
Cn1c(-n2cccc2)c(-c2c(-c3ccccc3)[nH]c3c2c(=O)[nH]c(=O)n3C)c(=O)[nH]c1=O | . | 4% | -4%[12.7 µM] | . | . | 0%
S=c1[nH]cnc2scc(-c3ccc(Cl)cc3)c12 | 8.4µM* | ? | 45µM* | -20% | -3 | -1%
OC(CN1CCCCC1)Cn1c2ccccc2c2ccccc21 (stereo not drawn) | -6% | -5% | 31% | 1% | -4 | 3%
CC(C)(C)OC(=O)N1CCC[C@H]1c1nnc(SCc2ccccc2F)o1 | -1% | 7% | 50µM* | 6% | -3 | -5%
COc1cccc(CNC(=O)C2CCC(CNS(=O)(=O)c3ccc4c(c3)CCCC(=O)N4)CC2)c1 (stereo not drawn) | . | 8% | 4%[59 µM] | . | . | .
CCOC(=O)Cc1nnc(NC(=O)c2ccccc2OCC)s1 | -1% | 20% | -43%[59 µM] | 13% | -3 | -2%
Cc1nn(-c2ccc(F)cc2)c(-n2cccc2)c1C(=O)NCCCN1CCN(c2cccc(Cl)c2)CC1 | . | 11% | ? | . | . | .
COc1ccc(CN2CCN(Cc3ccccc3F)CC2)c(OC)c1 | 6% | -3% | 50µM* | ? | 2 | 0%
COc1ccc(NC(=O)c2sc3nc4c(cc3c2N)CN(C(C)C)CC4)c(OC)c1 | . | -6% | 11µM* | . | . | .
CCN1CCc2c(sc(-n3cccc3)c2C(C)NC(=O)Nc2ccccc2C)C1 (stereo not drawn) | . | 16% | ? | . | . | .
Cc1ccc2oc(-c3ccc(C)c(NC(=O)c4ccc(-c5ccccc5[N+](=O)[O-])o4)c3)nc2c1 | . | 0% | 7%[59 µM] | . | . | .
Cn1c(=O)c2c(nc(CN3CCN(Cc4ccccc4)CC3)n2Cc2ccc(Cl)cc2)n(C)c1=O | -17% | -22% | 45µM* | 11% | -2 | 1%
Cc1cc(=S)cc(C)n1CCO | -7% | ? | 13µM* | -14% | -5 | 1%
CCc1ccccc1OCC(=O)Nc1cc(S(=O)(=O)N2CCOCC2)ccc1N1CCCCC1 | 10% | 12% | -7%[0.501 µM] | . | 1 | -9%
CCC(=O)C1=C(c2ccc(F)cc2)N(C(=O)CC)n2cnnc2S1 | . | -1% | ? | . | . | .
Cc1scc(-c2n[nH]c(=S)n2Cc2ccccc2)c1C | -2% | -5% | 1.6µM* | -1% | 0 | 1%
CC(C)NC(=O)C1(C)CCCN1C(=O)c1ccc2c(c1)C(C)(C)CCC2(C)C (stereo not drawn) | -2% | . | . | . | -1 | .
O=C(NCCCCCCNC(=O)OCc1ccccc1)OCc1ccccc1 | -11% | -13% | . | . | -2 | .
COc1ccc(N2CCN(C(=O)c3cc4c(-c5ccccc5F)nn(C)c4s3)CC2)cc1 | . | -8% | 11µM* | . | . | .
O=c1c(O[C@@H]2O[C@H](CO)[C@@H](O)[C@H](O)[C@H]2O)c(-c2ccc(O)cc2)oc2cc(O)cc(O)c12 | -18% | -7% | . | 5% | 0 | 0%
SMILES | PLK1 PBD inh | VDR inhibitor | G9a inh | Sfp inh | CCT modulator | MmCpn inh
CNc1nc(C23CC4CC(CC(C4)C2)C3)cs1 | -7% | 13% | 32µM* | -25% | 3 | 1%
CN(C)CCNc1ccc(CO)c2sc3ccc(O)cc3c(=O)c12 | -10% | -18% | . | . | -2 | .
CCOc1ccc(C(=S)N2CCCC2)cc1 | -4% | 1% | 25%[2.33 µM] | 3% | -5 | 1%
O=C(Nc1cccc(Cl)c1)c1cc2c(=O)[nH]c3ccccc3c2s1 | . | 1% | 1%[59 µM] | . | . | .
CSCC(=O)Nc1nc(-c2ccc3c(c2)OCCO3)cs1 | 1% | 11% | 13%[59 µM] | -11% | -1 | 3%
O=C(CCS(=O)(=O)c1ccc(F)cc1)Nc1nnc(-c2ccco2)o1 | -14% | -1% | 28µM* | . | -1 | -5%
CCOc1ccc(CCNC(=O)CCc2cn(Cc3ccc(C)cc3)c3ccccc23)cc1 | . | 8% | -31%[59 µM] | . | . | .
CN(Cc1cccs1)c1ncnc2sccc12 | -6% | 7% | ? | 79µM* | 1 | -4%
CC1CCCN(CCCOc2ccccc2-c2ccccc2)C1 (stereo not drawn) | 1% | -2% | 11µM* | -19% | 1 | 1%
CC1=NN(c2ccc(Cl)c(C(=O)O)c2)C(=O)/C1=C\c1ccc(-c2ccc(C(=O)O)cc2)o1 | 8.4µM* | -30% | 8.9µM* | -11% | 2 | -2%
COc1ccc(NC(=O)CN(c2cccc(C)c2C)S(=O)(=O)c2ccccc2)cc1OC | . | -7% | -45%[59 µM] | . | . | .
O=C(Cn1c(=O)c(C(F)(F)F)nc2ccccc21)Nc1ccc(Br)cc1F | . | 5% | 3%[59 µM] | . | . | .
CNc1ccccc(-c2ccc3ccccc3n2)c1=O | -9% | -7% | 89µM* | 56µM* | 0 | -2%
CCCn1cc2c(c1-c1ccc(C)cc1)c(=O)n(C)c(=O)n2C | -10% | 8% | . | -4% | -2 | 1%
COC(=O)c1sccc1NC(=O)c1cccc(OC)c1 | 19µM* | ? | 156% | -16% | -4 | 0%
O=C(NCc1n[nH]c(=S)n1-c1ccc(Cl)c(Cl)c1)c1cccs1 | -24% | -1% | ? | 89µM* | -1 | -2%
Cn1cc(S(=O)(=O)N2CCCCC2)cc1C(=O)Nc1ccc(OC(F)(F)F)cc1 | . | 18% | 10%[59 µM] | . | . | .
Cc1cccc(N2CCN(C(=O)c3ccccc3NC(=O)C3=CSCCO3)CC2C)c1 (stereo not drawn) | 24µM* | ? | 20%[59 µM] | 10% | -1 | 0%
